Experimental data taken from publication PMC7862700, “An all-to-all approach to the identification of sequence-specific readers for epigenetic DNA modifications on cytosine”.

Legend:
Experiment in all cases: DAPPL (digital affinity profiling via proximity ligation, sequencing); 10 mM Tris-HCl pH 7.5, 50 mM NaCl, 1 mM DTT, 4% glycerol, room temperature, 30 min; GST-TFs on glutathione beads, 16-mer random dsDNA library, 0.1% formaldehyde crosslink after washing; high values mean tight binding
FLI1 = target: T1, FLI1 (Homo sapiens, UniProt Q01543 1-452); details: protein: recombinant; tags: N-terminal GST; dsDNA, one strand shown
T1 sequence: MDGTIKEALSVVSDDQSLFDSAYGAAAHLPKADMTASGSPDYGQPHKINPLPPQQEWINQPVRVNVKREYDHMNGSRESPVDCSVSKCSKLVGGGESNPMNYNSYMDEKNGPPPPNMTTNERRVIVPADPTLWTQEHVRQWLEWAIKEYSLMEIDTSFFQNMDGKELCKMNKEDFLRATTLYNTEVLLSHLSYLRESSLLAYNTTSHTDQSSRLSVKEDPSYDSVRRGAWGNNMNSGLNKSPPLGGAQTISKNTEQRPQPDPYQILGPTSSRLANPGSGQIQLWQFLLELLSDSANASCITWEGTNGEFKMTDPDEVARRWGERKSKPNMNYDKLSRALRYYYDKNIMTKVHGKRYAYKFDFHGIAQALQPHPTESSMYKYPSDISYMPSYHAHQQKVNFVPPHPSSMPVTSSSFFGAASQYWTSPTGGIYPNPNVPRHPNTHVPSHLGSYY
Outline: (§1)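 Pools were built from human transcription factors expressed in yeast as GST fusions, captured on glutathione beads and DNA-barcoded, along with a tag-only sample. Incubation with 200 nmole of a 16-mer random double-stranded DNA library lasted 30 min at room temperature in Tris/NaCl/DTT/glycerol buffer, and was followed by washing, 0.1% formaldehyde crosslinking, proximity ligation, PCR amplification and Illumina NextSeq500 sequencing. Binding signal is the quotient of each hexamer's read frequency for a factor and its frequency for the tag-only sample.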

ELK1 = target: T2, ELK1 (Homo sapiens, UniProt P19419 1-428); details: protein: recombinant; tags: N-terminal GST; dsDNA, one strand shown
T2 sequence: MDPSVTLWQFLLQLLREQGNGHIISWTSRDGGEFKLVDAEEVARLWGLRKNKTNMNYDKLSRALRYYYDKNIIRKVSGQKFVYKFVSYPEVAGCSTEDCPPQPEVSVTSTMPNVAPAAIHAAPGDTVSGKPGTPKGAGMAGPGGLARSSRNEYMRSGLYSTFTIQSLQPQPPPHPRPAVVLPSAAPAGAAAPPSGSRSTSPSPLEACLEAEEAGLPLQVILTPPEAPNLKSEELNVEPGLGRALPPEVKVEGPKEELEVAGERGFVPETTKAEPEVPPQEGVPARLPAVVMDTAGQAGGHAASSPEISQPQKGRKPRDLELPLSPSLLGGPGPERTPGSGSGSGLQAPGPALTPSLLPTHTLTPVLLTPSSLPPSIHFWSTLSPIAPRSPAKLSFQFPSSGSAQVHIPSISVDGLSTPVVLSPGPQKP
Outline: as §1

GABPA = target: T3, GABPA (Homo sapiens, UniProt Q06546 1-454); details: protein: recombinant; tags: N-terminal GST; dsDNA, one strand shown
T3 sequence: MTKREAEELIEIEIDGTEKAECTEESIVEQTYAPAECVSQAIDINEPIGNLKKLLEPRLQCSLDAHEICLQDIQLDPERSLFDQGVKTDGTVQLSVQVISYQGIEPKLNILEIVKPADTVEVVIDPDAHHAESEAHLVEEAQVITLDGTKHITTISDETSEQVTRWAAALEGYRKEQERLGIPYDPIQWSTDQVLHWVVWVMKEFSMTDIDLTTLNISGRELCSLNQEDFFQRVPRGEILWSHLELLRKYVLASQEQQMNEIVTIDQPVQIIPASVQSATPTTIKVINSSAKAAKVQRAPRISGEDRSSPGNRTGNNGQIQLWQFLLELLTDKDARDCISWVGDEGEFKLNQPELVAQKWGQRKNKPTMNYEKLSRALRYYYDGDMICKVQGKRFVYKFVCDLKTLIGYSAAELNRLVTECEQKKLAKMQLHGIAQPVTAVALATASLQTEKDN
Outline: as §1

ERG = target: T4, ERG (Homo sapiens, UniProt P11308 1-479); details: protein: recombinant; tags: N-terminal GST; dsDNA, one strand shown
T4 sequence: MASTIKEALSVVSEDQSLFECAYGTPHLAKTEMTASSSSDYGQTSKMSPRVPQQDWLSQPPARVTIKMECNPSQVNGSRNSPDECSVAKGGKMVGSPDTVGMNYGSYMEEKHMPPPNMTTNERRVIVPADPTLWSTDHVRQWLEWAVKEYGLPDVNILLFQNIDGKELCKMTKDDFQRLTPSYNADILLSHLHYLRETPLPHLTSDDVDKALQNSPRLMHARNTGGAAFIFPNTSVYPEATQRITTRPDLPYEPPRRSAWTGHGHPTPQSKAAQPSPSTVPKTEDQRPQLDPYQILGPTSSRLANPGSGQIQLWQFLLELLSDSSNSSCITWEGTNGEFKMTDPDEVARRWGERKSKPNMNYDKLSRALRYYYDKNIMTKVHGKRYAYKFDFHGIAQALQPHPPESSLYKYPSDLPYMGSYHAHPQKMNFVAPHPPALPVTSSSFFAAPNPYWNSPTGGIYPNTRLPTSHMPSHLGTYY
Outline: as §1

ELF1 = ELF1 (Homo sapiens, UniProt P32519 1-619); details: protein: recombinant; tags: N-terminal GST; dsDNA, one strand shown
Outline: as §1

EHF = target: T5, EHF (Homo sapiens, UniProt Q9NZC4 1-300); details: protein: recombinant; tags: N-terminal GST; dsDNA, one strand shown
T5 sequence: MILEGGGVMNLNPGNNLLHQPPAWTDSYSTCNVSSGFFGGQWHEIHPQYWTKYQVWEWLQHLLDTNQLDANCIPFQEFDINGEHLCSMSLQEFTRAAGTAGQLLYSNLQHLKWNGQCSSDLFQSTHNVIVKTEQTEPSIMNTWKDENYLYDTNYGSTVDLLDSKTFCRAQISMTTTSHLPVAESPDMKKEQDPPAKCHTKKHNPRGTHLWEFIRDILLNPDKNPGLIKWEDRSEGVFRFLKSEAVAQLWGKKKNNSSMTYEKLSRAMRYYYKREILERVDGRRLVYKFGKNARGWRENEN
Outline: as §1

SPI1 = SPI1 (Homo sapiens, UniProt P17947 1-270); details: protein: recombinant; tags: N-terminal GST; dsDNA, one strand shown
Outline: as §1

SPIB = SPIB (Homo sapiens, UniProt Q01892 1-262); details: protein: recombinant; tags: N-terminal GST; dsDNA, one strand shown
Outline: as §1

ELK3 = target: T6, ELK3 (Homo sapiens, UniProt P41970 1-407); details: protein: recombinant; tags: N-terminal GST; dsDNA, one strand shown
T6 sequence: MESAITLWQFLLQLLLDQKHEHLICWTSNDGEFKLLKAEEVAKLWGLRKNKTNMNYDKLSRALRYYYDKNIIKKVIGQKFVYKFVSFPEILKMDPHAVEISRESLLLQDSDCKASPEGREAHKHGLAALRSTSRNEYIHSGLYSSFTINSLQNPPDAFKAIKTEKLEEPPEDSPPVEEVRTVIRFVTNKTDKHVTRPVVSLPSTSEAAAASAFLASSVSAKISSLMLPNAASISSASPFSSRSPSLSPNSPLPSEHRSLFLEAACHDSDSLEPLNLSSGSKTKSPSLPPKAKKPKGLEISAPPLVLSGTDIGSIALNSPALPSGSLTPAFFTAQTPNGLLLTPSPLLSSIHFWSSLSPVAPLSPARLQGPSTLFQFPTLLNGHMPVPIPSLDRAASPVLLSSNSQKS
Outline: as §1

FEV = target: T7, FEV (Homo sapiens, UniProt Q99581 1-238); details: protein: recombinant; tags: N-terminal GST; dsDNA, one strand shown
T7 sequence: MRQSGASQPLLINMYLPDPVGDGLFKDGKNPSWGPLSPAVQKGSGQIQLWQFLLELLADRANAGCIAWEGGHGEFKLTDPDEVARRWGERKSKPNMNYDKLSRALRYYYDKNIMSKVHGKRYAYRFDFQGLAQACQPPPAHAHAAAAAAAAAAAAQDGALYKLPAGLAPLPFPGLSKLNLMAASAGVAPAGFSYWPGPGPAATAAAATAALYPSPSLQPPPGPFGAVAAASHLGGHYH
Outline: as §1

ETV5 = ETV5 (Homo sapiens, UniProt P41161 1-510); details: protein: recombinant; tags: N-terminal GST; dsDNA, one strand shown
Outline: as §1

HSF1 = HSF1 (Homo sapiens, UniProt Q00613 1-529); details: protein: recombinant; tags: N-terminal GST; chain copies: 3; dsDNA, one strand shown
Outline: as §1

SPIC = target: T8, SPIC (Homo sapiens, UniProt Q8N5J4 1-248); details: protein: recombinant; tags: N-terminal GST; dsDNA, one strand shown
T8 sequence: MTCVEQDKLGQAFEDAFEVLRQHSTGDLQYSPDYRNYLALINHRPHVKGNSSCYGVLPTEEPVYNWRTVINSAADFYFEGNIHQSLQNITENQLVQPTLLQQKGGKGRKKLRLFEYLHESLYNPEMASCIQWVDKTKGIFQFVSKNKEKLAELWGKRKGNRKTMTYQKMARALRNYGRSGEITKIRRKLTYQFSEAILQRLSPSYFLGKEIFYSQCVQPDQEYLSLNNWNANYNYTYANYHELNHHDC
Outline: as §1

ELF4 = ELF4 (Homo sapiens, UniProt Q99607 1-663); details: protein: recombinant; tags: N-terminal GST; dsDNA, one strand shown
Outline: as §1

ELK4 = target: T9, ELK4 (Homo sapiens, UniProt P28324-2 1-405); details: protein: recombinant; tags: N-terminal GST; dsDNA, one strand shown
T9 sequence: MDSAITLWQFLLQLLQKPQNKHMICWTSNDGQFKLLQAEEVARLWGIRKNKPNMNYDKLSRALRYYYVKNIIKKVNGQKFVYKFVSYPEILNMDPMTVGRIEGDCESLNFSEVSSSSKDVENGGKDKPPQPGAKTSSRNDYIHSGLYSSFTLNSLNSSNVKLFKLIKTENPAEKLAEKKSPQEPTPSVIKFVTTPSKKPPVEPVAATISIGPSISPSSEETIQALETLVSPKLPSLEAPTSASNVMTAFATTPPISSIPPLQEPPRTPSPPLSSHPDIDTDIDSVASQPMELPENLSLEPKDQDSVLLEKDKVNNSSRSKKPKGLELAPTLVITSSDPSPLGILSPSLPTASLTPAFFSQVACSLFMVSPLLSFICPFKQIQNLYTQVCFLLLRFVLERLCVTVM
Outline: as §1

ETV2 = target: T10, ETV2 (Homo sapiens, UniProt O00321 1-342); details: protein: recombinant; tags: N-terminal GST; dsDNA, one strand shown
T10 sequence: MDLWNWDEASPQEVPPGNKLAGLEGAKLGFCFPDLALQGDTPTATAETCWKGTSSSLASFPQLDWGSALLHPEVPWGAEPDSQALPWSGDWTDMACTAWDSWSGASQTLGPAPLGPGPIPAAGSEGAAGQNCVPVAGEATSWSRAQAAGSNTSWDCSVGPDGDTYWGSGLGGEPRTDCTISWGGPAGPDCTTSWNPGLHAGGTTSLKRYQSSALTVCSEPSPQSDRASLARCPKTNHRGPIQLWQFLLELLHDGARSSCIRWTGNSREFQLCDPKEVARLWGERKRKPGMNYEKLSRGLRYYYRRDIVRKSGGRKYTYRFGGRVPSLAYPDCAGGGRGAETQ
Outline: as §1

ELF3 = target: T11, ELF3 (Homo sapiens, UniProt P78545 1-371); details: protein: recombinant; tags: N-terminal GST; dsDNA, one strand shown
T11 sequence: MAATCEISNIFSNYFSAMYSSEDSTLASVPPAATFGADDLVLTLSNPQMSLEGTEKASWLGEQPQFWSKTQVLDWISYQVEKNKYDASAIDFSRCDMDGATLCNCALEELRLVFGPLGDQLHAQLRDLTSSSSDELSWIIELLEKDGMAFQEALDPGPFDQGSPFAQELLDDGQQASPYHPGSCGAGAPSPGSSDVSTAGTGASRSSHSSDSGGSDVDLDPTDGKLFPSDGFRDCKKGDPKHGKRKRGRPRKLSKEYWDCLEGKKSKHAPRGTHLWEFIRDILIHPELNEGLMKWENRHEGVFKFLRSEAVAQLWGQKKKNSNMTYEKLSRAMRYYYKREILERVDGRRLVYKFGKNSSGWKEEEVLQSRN
Outline: as §1

CRX = CRX (Homo sapiens, UniProt O43186 1-299); details: protein: recombinant; tags: N-terminal GST; dsDNA, one strand shown
Outline: as §1

ETV1 = ETV1 (Homo sapiens, UniProt P50549 1-477); details: protein: recombinant; tags: N-terminal GST; dsDNA, one strand shown
Outline: as §1

Chain of CRX (O43186 whole entry): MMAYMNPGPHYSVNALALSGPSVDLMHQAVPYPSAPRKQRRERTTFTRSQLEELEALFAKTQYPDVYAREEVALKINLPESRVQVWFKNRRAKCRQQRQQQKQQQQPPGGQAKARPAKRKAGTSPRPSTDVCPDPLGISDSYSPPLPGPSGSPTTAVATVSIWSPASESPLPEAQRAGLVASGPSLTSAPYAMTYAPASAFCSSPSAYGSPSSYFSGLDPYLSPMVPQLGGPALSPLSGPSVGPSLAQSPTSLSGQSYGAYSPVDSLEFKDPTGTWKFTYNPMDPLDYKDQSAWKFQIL
Chain of ELF4 (Q99607 whole entry): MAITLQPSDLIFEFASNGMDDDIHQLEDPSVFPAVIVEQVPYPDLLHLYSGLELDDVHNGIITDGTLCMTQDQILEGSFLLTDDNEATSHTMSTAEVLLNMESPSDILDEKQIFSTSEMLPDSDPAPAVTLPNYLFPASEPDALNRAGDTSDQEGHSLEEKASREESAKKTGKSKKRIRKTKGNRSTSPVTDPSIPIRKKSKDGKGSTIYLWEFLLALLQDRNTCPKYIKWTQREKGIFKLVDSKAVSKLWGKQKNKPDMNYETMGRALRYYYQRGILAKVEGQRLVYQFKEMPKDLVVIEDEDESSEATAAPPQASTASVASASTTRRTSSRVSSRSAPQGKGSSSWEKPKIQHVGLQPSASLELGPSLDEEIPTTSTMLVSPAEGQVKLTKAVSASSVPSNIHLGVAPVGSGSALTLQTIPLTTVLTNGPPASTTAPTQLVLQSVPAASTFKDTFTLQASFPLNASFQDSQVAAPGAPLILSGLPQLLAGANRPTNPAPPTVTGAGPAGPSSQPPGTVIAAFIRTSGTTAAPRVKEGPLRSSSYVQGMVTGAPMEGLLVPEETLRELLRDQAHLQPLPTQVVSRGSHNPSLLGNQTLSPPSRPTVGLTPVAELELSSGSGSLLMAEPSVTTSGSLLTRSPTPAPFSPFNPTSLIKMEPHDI
Chain of ETV1 (P50549 whole entry): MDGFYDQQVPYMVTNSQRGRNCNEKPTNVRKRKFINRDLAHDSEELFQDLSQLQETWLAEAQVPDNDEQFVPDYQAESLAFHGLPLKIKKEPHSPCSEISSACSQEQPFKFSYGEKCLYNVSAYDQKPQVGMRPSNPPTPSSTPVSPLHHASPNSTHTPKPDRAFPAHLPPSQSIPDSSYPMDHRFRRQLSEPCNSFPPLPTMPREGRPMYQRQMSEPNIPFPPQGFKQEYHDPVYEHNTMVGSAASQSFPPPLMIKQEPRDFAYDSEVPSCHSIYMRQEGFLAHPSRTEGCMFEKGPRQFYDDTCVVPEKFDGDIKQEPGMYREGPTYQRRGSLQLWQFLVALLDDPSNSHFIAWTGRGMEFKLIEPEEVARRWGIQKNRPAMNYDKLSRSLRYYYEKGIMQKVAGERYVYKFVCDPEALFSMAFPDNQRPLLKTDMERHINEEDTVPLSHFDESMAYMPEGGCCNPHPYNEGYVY
Chain of ETV5 (P41161 whole entry): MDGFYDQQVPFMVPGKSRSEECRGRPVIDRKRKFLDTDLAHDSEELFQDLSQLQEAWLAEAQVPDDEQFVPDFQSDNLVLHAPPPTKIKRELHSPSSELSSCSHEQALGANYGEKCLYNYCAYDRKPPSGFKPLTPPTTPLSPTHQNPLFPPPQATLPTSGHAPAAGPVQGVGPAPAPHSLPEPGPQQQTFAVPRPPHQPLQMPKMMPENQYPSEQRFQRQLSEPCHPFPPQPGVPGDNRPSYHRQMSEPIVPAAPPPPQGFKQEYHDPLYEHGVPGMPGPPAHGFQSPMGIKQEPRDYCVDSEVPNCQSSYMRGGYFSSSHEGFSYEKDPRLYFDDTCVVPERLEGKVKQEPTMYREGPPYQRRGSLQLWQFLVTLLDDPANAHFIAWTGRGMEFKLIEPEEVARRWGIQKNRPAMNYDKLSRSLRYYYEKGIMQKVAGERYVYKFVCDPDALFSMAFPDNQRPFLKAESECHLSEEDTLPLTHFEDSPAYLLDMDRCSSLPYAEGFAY
Chain of HSF1 (Q00613 whole entry): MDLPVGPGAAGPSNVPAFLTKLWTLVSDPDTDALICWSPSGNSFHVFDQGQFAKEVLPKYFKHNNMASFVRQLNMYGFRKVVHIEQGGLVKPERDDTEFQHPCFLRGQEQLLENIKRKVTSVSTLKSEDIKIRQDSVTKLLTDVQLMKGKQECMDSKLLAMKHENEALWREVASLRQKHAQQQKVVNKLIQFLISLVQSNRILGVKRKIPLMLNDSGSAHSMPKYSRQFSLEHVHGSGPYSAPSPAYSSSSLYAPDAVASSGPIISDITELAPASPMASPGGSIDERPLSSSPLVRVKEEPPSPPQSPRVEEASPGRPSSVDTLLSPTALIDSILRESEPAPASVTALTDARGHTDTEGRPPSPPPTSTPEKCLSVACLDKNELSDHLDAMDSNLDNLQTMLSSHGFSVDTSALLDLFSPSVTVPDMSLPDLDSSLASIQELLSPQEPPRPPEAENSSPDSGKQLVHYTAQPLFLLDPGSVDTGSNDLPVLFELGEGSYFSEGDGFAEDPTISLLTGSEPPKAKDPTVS
Chain of ELF1 (P32519 whole entry): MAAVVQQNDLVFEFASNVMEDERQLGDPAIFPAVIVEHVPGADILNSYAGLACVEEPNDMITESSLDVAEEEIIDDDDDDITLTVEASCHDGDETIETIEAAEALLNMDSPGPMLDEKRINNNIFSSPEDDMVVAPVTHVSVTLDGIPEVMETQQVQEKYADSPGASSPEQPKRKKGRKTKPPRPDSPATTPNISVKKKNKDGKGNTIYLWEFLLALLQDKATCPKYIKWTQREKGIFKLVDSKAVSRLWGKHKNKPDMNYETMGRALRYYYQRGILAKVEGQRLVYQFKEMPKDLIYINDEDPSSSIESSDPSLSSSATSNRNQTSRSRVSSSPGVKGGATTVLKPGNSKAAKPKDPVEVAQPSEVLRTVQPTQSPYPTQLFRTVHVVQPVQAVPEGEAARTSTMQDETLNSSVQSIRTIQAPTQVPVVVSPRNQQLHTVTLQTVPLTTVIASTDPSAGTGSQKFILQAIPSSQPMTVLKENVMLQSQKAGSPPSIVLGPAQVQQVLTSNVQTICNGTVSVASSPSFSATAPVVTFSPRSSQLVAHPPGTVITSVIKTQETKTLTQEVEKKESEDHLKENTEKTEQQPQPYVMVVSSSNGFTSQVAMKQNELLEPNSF
Chain of SPIB (Q01892 whole entry): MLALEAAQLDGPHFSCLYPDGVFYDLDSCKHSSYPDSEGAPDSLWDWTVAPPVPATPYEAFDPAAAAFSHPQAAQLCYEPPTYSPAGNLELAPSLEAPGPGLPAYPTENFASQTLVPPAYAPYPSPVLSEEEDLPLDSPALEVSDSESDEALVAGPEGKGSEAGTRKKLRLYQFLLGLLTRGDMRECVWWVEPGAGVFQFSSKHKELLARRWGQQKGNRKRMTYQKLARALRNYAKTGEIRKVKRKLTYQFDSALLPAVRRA

## CACTCT
FLI1
  binding signal: 1.27 fold enrichment (6-mer frequency, TF over GST control)
ELK1
  binding signal: 1.25 fold enrichment (6-mer frequency, TF over GST control)
GABPA
  binding signal: 1.19 fold enrichment (6-mer frequency, TF over GST control)
ERG
  binding signal: 1.24 fold enrichment (6-mer frequency, TF over GST control)
ELF1
  binding signal: 1.36 fold enrichment (6-mer frequency, TF over GST control)
EHF
  binding signal: 1.38 fold enrichment (6-mer frequency, TF over GST control)
SPI1
  binding signal: 1.34 fold enrichment (6-mer frequency, TF over GST control)
SPIB
  binding signal: 1.23 fold enrichment (6-mer frequency, TF over GST control)
ELK3
  binding signal: 1.34 fold enrichment (6-mer frequency, TF over GST control)
FEV
  binding signal: 1.24 fold enrichment (6-mer frequency, TF over GST control)
ETV5
  binding signal: 1.29 fold enrichment (6-mer frequency, TF over GST control)
HSF1
  binding signal: 1.24 fold enrichment (6-mer frequency, TF over GST control)
SPIC
  binding signal: 1.22 fold enrichment (6-mer frequency, TF over GST control)
ELF4
  binding signal: 1.22 fold enrichment (6-mer frequency, TF over GST control)
ELK4
  binding signal: 1.58 fold enrichment (6-mer frequency, TF over GST control)
ETV2
  binding signal: 1.37 fold enrichment (6-mer frequency, TF over GST control)
ELF3
  binding signal: 1.4 fold enrichment (6-mer frequency, TF over GST control)
CRX
  binding signal: 1.08 fold enrichment (6-mer frequency, TF over GST control)
ETV1
  binding signal: 1.33 fold enrichment (6-mer frequency, TF over GST control)
